Source: PubChem BioAssay (NCATS)
“And” between values parts separate entries of the source, which are not always exact repeats. Equal values may be shown once. Values without a mark were called inactive. Inconclusive results are not listed. A call without a number means that no potency is given here. The source made the active and inactive calls. Unless noted, calls follow the shape of the dose curve; as a rule, active = well fitted curve in the direction sought with a large enough effect; inconclusive = small, poorly fitted or top-dose-only effect, or another doubt; inactive = no such curve, though single readings can be large; an effect the other way counts as inactive or inconclusive.

How the values were obtained:
[1] = Validation of Assay for Modulators of Lamin A Splicing (AID 1459; active = well fitted curve in the direction sought with a large enough effect in the signal ratio; the % refers to the signal ratio;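 also: cells exposed to compound for two days before reading; ratio rise marks activators and ratio drop marks inhibitors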)
Summary of the method: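 S3 HeLa cells stably expressing a lamin A-EGFP splicing minigene and DsRed2 were seeded at 600 cells/well in Opti-MEM with 2% FBS, pin-dosed, and incubated 48 hrs at 37 °C, 5% CO2. Laser-scanning cytometry (488 nm) gave GFP/RFP total intensity ratio.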

[2] = molecular target: DNA repair nuclease/redox regulator APEX1 (Homo sapiens) (UniProt P27695); test: qHTS Validation Assay for Inhibitors of the Human Apurinic/apyrimidinic Endonuclease 1 (APE1) (AID 1705;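 also: TAMRA fluorescence gain over two minutes as APE1 cuts a quenched THF abasic duplex; series mostly up to about 57 µM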)
Summary of the method: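 Human APE1 was preincubated with compound for 15 min at room temperature, then 50 nM (final) THF-abasic double-stranded DNA substrate bearing 5'-TAMRA and 3'-BHQ-2 was added. Incision-driven fluorescence rise (ex 525/em 598 nm) was read kinetically.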

[3] = Counterscreen for APE1 Inhibitors: Fluorescent Dye Displacement Validation Assay (AID 1707)
Summary of the method: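 ThO 250 nM + dsDNA 50 nM (THF abasic site, 5'-TAMRA), Tris-HCl pH7.5/50mM NaCl/2 mM MgCl2/0.01% Tween-20; compounds pin-transferred; ex 480/em 540 nm endpoint. Neutral = no compound; no-DNA ThO wells = negative control.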

[4] = molecular target: Endonuclease 4 (Escherichia coli (strain K12)) (UniProt P0A6C1); test: Counterscreen for APE1 Inhibitors: qHTS Validation Assay for Inhibitors of Endonuclease IV (AID 1708)
Summary of the method: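 E. coli EndoIV at 2 nM final, preincubated 15 min at room temperature with compound, then 50 nM TAMRA/BHQ-2 THF abasic-site duplex added. Buffer: 50 mM Tris-HCl pH 7.5, 50 mM NaCl, 2 mM MgCl2, 1 mM DTT, 0.01% Tween-20. Kinetic fluorescence increase, third minus first read.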

[5] = qHTS for differential inhibitors of proliferation of Plasmodium falciparum line 3D7 (AID 1876); also: potency is read from the fitted curve at half-maximal effect
[6] = qHTS for differential inhibitors of proliferation of Plasmodium falciparum line D10 (AID 1877);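 also: parasites grown with compound for 72 h before DNA staining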; also: potency is read from the fitted curve at half-maximal effect
[7] = qHTS for differential inhibitors of proliferation of Plasmodium falciparum line Dd2 (AID 1882); details: Potency: Plasmodium falciparum Dd2 proliferation inhibition; also: nearly all actives have a fitted effect of over 65% in size; also: potency is read from the fitted curve at half-maximal effect
Summary of the method: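 Dd2-infected erythrocytes (0.3% parasitemia, 2.5% hematocrit final) incubated with compound 72 h at 37 C, 5% CO2; lysed with saponin/Triton buffer containing SYBR Green I, incubated overnight in the dark, then read by fluorescence (485/535 nm). Normalized to 0.29 uM artemisinin and DMSO.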

[8] = molecular target: ATP-dependent DNA helicase Q1 (Homo sapiens) (UniProt P46063); test: qHTS Validation Assay for Inhibitors of RecQ-Like Dna Helicase 1 (RECQ1) (AID 2353)
Summary of the method: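 50 nM RECQ1T1 preincubated 15 min with compound in Tris pH 8.0 buffer with MgCl2, DTT, Tween-20 and 2.5 ug/ml poly(dI-dC); started with 200 nM TAMRA/BHQ-2 forked duplex and 2 mM ATP. Unwinding read as fluorescence (525/598 nm), two reads 2 h apart.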

[9] = Validation screen for small molecules that induce DNA re-replication in MCF 10A normal breast cells (AID 463097); also: nearly all actives have a fitted effect of over 60% in size
Summary of the method: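 Readout: Hoechst nuclear fluorescence intensity, 405 ex / 500-530 em, by scanning plate imager; re-replication scored as increase in nuclei with elevated DNA content. Cells exposed to compound 48 hr, 37 C, 5% CO2 beforehand.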

[10] = Quantitative high throughput screen for delayed death inhibitors of the malarial parasite plastid, 96 hour incubation (AID 488745);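 also: luciferase-expressing P. falciparum in erythrocytes at 2% hematocrit and 0.1% parasitemia; series mostly up to about 29 µM; nearly all actives have a fitted effect of over 70% in size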
Summary of the method: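 Infected erythrocytes were added to compound in Albumax-supplemented RPMI 1640 at 0.1% parasitemia and 2% hematocrit (final), incubated 96 h at 37 C under 5% CO2, then luciferase reagent was added and luminescence measured.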

[11] = Quantitative high throughput screen for delayed death inhibitors of the malarial parasite plastid, 48 hour incubation (AID 488752); also: nearly all actives have a fitted effect of over 65% in size
Summary of the method: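 Readout is firefly luciferase luminescence from a reporter integrated into the parasite genome, with lower signal taken as inhibited growth. Infected red cells (0.1% parasitemia, 2% hematocrit final) are cultured with compound for one 48 h cycle at 37 C.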

[12] = molecular target: Transient receptor potential cation channel subfamily V member 1 (Homo sapiens) (UniProt Q8NER1); test: HTS Assay for Compounds that Act as Enhancers of the Vanilloid Receptor 1 (AID 488979)
Summary of the method: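 TRPV1 cells loaded with Fluo-8 calcium dye; compound added and Ca2+ signal (ex 480/em 520 nm) followed 3 min, then capsaicin at EC20 added and read 2 more min to detect enhancement.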

[13] = molecular target: Thyrotropin receptor (Homo sapiens) (UniProt P16473); test: qHTS Assay for Antagonists of the Thyroid Stimulating Hormone Receptor (AID 488980); also: series mostly up to about 58 µM
Summary of the method: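 HEK293 cells transfected with human TSHR, suspended in HEPES-buffered HBSS with 70 uM RO 20-1724, were treated with compounds plus TSH at EC80 (4 nM final). cAMP was measured by competitive HTRF (cryptate anti-cAMP antibody, cAMP-d2 acceptor).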

[14] = molecular target: Thyrotropin-releasing hormone receptor (Homo sapiens) (UniProt P34981); test: qHTS for Small Molecule Agonists and Allosteric Enhancers of Human TRH Receptor: Validation Screen for Agonists (AID 493127;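 active = calcium activation more than 3 SD above the typical response in the agonist read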;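 also: intracellular calcium rise by fluo-8 fluorescence before TRH EC20 addition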); details: TRH receptor agonist cell assay; at 2 µM; hits give high values
Summary of the method: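 Cells 2000/well, 10% FCS, 18 h 33.5C/5% CO2 → fluo-8 Ca dye, RT 30 min–1.5 h → FDSS baseline 10 × 1 s → compound added → 230 cycles (1 s/cycle) agonist mode. TRH controls.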

[15] = molecular target: Galactokinase (Homo sapiens) (UniProt P51570); test: qHTS Validation Assay for Inhibitors of Human Galactokinase (GALK) (AID 493189)
Summary of the method: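 GALK (5 nM) with 35 uM ATP and 100 uM galactose in HEPES pH8.0, MgCl2, NaCl, DTT, BSA; 1 h at room temperature. Residual ATP read by Kinase-Glo Plus luminescence after 10 min.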

[16] = Validation screen for small molecules that induce DNA re-replication in SW480 colon adenocarcinoma cells (AID 504364)
Summary of the method: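 250 cells/well; compound pinned in; 48 hr, 37 C, 5% CO2; Hoechst added, 40 min; nuclear fluorescence imaged, 405 ex / 500-530 em; re-replication scored as increase in high-intensity nuclei.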

[17] = molecular target: Voltage-gated inwardly rectifying potassium channel KCNH2 (Homo sapiens) (UniProt Q12809); test: qHTS Assay for Small Molecule Inhibitors of the Human hERG Channel Activity (AID 588834);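 also: lower thallium flux fluorescence means stronger hERG block; nearly all actives have a fitted effect of over 50% in size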; also: potency is read from the fitted curve at half-maximal effect
Summary of the method: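 U2OS cells transduced with hERG via BacMam (MOI ~100), plated 2000/well, loaded with FluxOR thallium dye, compound ~10 min, then stimulation buffer; fluorescence decrease read kinetically; AC50 from Hill fits.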

[18] = qHTS for differential inhibitors of proliferation of Plasmodium falciparum line GB4 (AID 1816); details: Potency: Plasmodium falciparum GB4 proliferation inhibition;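 also: parasite growth measured after 72 h incubation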; also: potency is read from the fitted curve at half-maximal effect
[19] = qHTS for differential inhibitors of proliferation of Plasmodium falciparum line HB3 (AID 1886); details: Potency: Plasmodium falciparum HB3 proliferation inhibition;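 also: parasites grown with compound for 72 h before SYBR Green readout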; also: potency is read from the fitted curve at half-maximal effect

Chain of DNA repair nuclease/redox regulator APEX1 (Homo sapiens) (P27695 whole entry, looked up): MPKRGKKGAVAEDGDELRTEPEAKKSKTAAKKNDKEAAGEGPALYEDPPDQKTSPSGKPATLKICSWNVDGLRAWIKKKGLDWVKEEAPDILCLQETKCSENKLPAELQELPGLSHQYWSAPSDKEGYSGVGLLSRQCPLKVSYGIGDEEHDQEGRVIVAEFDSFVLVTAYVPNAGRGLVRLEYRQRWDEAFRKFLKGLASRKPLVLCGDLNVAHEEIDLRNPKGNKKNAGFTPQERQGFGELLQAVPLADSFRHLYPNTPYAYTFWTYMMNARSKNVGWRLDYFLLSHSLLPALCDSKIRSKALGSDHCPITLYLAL
Chain of Thyrotropin-releasing hormone receptor (Homo sapiens) (P34981 whole entry, looked up): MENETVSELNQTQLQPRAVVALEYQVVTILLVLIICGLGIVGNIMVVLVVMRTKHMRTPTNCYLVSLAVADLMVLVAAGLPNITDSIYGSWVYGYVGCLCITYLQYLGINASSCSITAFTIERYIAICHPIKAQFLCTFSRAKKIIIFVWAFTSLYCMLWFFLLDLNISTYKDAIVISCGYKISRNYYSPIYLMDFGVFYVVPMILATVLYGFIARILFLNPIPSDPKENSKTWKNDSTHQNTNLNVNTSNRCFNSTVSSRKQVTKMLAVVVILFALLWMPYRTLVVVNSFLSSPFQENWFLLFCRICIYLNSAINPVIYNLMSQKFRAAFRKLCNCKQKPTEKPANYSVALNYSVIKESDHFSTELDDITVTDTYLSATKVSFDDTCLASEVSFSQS
Chain of Voltage-gated inwardly rectifying potassium channel KCNH2 (Homo sapiens) (Q12809 whole entry, looked up): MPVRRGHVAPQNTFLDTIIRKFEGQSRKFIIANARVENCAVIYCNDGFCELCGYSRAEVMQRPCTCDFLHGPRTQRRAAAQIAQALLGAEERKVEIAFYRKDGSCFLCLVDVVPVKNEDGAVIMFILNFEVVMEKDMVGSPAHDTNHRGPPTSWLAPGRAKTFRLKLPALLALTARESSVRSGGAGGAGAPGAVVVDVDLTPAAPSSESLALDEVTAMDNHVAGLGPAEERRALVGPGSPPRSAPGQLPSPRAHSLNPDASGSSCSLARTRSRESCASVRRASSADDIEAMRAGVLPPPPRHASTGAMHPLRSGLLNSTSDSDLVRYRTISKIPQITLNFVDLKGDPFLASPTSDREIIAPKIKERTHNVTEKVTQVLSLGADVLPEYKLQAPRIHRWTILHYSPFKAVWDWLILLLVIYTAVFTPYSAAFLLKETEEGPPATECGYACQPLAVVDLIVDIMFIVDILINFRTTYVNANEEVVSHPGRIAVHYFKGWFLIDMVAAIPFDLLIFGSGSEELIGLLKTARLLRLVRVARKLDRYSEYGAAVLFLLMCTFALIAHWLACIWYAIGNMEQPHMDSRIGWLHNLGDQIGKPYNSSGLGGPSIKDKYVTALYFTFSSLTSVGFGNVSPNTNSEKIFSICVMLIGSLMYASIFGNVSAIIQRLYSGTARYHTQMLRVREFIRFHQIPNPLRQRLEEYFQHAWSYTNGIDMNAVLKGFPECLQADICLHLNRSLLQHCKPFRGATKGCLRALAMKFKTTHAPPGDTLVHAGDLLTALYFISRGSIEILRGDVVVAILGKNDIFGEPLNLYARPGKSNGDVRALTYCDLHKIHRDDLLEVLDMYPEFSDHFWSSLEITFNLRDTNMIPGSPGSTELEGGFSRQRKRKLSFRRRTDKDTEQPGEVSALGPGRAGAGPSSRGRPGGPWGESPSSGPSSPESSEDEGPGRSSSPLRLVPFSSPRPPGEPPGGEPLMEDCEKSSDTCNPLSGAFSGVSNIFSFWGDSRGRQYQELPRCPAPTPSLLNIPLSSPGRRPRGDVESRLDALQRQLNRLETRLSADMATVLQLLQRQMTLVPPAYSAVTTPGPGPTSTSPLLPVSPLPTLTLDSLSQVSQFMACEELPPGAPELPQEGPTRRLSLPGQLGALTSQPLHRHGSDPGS
Chain of Transient receptor potential cation channel subfamily V member 1 (Homo sapiens) (Q8NER1 whole entry, looked up): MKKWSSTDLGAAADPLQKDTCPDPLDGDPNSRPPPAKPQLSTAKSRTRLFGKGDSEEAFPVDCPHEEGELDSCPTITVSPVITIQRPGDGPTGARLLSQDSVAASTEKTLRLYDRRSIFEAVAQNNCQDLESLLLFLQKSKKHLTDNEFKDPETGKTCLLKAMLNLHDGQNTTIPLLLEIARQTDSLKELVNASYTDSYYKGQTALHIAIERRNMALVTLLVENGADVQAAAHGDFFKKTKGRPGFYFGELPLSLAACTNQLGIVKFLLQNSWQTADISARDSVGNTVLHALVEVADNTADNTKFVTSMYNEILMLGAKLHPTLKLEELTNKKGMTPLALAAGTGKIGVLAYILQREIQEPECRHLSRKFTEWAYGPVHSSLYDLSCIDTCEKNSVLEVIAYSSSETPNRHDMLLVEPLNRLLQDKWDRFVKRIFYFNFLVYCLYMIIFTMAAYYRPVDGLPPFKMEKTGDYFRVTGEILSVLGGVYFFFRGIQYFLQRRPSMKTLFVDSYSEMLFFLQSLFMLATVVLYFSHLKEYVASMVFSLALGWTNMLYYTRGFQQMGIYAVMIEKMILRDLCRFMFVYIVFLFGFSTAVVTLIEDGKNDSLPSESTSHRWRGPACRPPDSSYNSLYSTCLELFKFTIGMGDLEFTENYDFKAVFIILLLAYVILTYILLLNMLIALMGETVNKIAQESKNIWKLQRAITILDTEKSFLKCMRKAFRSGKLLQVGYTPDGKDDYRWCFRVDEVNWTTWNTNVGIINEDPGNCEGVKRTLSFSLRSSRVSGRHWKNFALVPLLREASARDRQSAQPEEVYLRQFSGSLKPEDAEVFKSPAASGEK
Chain of Galactokinase (Homo sapiens) (P51570 whole entry, looked up): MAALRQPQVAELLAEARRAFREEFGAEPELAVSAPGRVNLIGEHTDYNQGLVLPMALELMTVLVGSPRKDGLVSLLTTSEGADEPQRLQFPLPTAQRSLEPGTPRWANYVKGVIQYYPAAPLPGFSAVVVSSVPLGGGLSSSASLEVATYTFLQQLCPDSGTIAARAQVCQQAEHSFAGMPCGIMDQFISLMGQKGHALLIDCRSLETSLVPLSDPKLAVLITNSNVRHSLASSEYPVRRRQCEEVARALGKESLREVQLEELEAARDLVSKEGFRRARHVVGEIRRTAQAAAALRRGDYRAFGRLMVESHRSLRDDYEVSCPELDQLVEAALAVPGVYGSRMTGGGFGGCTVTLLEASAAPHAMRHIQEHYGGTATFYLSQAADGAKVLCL
Chain of Thyrotropin receptor (Homo sapiens) (P16473 whole entry, looked up): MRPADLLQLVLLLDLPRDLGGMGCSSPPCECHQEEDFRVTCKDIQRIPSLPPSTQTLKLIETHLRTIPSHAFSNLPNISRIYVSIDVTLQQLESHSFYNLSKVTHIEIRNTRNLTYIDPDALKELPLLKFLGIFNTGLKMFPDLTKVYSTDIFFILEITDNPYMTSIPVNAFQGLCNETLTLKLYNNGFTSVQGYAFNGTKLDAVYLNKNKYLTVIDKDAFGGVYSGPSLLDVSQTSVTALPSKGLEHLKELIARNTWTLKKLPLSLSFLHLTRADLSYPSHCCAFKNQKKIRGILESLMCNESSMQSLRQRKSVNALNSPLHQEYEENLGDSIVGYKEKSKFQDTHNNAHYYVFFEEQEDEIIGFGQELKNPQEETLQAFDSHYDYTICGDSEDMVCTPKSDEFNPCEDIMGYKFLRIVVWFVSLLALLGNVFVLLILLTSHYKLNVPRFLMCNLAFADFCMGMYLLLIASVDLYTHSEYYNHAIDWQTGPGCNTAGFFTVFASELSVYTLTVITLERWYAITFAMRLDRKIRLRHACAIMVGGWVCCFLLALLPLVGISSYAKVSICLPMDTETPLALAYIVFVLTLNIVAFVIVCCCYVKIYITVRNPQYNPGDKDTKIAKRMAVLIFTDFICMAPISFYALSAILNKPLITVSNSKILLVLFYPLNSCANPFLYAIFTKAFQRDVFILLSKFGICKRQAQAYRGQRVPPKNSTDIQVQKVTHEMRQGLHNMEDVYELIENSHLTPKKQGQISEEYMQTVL
Chain of ATP-dependent DNA helicase Q1 (Homo sapiens) (P46063 whole entry, looked up): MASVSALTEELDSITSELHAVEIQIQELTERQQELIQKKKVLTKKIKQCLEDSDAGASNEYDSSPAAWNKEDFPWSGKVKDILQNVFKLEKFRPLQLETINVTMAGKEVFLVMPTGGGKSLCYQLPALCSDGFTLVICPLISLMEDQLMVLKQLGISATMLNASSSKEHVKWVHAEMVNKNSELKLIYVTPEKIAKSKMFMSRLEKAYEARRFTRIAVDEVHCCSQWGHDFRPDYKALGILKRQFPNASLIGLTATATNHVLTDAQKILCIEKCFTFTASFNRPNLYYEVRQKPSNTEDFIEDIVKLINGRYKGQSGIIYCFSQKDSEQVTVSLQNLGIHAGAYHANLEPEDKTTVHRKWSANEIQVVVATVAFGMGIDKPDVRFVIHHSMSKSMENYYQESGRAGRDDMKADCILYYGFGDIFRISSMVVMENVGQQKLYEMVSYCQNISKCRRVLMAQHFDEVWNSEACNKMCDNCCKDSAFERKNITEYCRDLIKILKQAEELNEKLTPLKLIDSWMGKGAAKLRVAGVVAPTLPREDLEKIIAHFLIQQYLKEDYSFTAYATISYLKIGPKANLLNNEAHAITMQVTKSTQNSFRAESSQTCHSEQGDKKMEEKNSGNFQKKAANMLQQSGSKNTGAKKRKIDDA

Compound | outcome [1] | Potency [2] | Potency [3] | outcome [4] | Potency [5] | Potency [6] | Potency [7] | Potency [8] | outcome [9] | Potency [10] | Potency [11] | outcome [12] | outcome [13] | activation [14] [%] | outcome [15] | outcome [16] | Potency [17] | Potency [18] | Potency [19]
C[C@H]1CC2[C@@H]3CCC4=CC(=O)C=C[C@]4(C)[C@@]3(Cl)[C@@H](O)C[C@]2(C)[C@@]1(O)C(=O)CO (some centres undefined) | inactive | inactive | inactive | inactive | inactive | inactive | inactive | inactive | inactive | inactive | inactive | inactive | inactive | 0.25 | inactive | inactive | inactive |  | 
CC(C)(C)[C@]1(O)CCN2CC3c4ccccc4CCc4cccc(c43)[C@@H]2C1 (some centres undefined) | inactive | inactive | inactive |  | 6.31 µM (active) and 3.55 µM (active) | 12.6 µM (active) and 11.2 µM (active) | 7.08 µM (active) and 14.1 µM (active) | inactive |  |  |  |  | inactive |  | inactive | inactive | 2 µM (active) | 6.31 µM (active) and 5.01 µM (active) | 12.6 µM (active) and 6.31 µM (active)
CN1CCc2cc(Cl)c(O)cc2C(c2ccccc2)C1 (centres undefined) | inactive | inactive | inactive |  | 11.2 µM (active) | 12.6 µM (active) | 8.91 µM (active) | inactive | inactive |  |  | inactive | inactive | 1.12 | inactive | inactive | 10 µM (active) | 11.2 µM (active) | 12.6 µM (active)
OC[C@H]1O[C@@H](n2cnc3c(N[C@H]4CC5CCC4C5)ncnc32)[C@H](O)[C@@H]1O (some centres undefined) | inactive | inactive | inactive | inactive | inactive | inactive | inactive | inactive | inactive | inactive | inactive | inactive | inactive | 0.875 | inactive | inactive | inactive | inactive | inactive
CSc1nc(N)c2ncn([C@@H]3O[C@H](COP(=O)(O)OP(=O)(O)O)[C@H](O)[C@H]3O)c2n1 | inactive | inactive | inactive |  | inactive | inactive | inactive | inactive | inactive | inactive | inactive | inactive | inactive | 17.3 | inactive | inactive | inactive | inactive | inactive
Nc1ncnc2c1nc(Sc1ccc(Cl)cc1)n2[C@H]1O[C@@H]2COP(=O)(O)O[C@H]2[C@@H]1O | inactive | inactive | inactive | inactive |  |  |  | inactive | inactive | inactive | inactive | inactive | inactive | 1.31 | inactive | inactive | inactive | 7.94 µM (active) | 10 µM (active)
